Legend:
Test in all cases: DAPPL (digital affinity profiling via proximity ligation, sequencing); 10 mM Tris-HCl pH 7.5, 50 mM NaCl, 1 mM DTT, 4% glycerol, room temperature, 30 min; GST-TFs on glutathione beads, 16-mer random dsDNA library, 0.1% formaldehyde crosslink after washing; high values mean tight binding
Details in all cases: protein: recombinant; tags: N-terminal GST; dsDNA, one strand shown
FLI1 = target: T1, FLI1 (Homo sapiens, UniProt Q01543 1-452)
T1 sequence: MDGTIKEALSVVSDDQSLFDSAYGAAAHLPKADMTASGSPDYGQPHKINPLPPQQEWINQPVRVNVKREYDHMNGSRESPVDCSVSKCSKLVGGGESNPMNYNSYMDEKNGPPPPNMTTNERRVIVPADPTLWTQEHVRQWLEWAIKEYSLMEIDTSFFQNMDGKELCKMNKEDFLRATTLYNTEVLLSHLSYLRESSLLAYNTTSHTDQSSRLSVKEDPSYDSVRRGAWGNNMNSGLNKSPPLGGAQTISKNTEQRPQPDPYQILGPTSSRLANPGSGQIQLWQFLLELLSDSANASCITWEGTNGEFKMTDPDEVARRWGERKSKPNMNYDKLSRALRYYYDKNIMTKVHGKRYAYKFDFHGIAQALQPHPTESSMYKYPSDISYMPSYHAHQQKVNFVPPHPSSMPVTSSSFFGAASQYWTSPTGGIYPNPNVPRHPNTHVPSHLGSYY
Method in brief: (§1)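 Pools were built from human transcription factors expressed in yeast as GST fusions, captured on glutathione beads and DNA-barcoded, along with a tag-only sample. Incubation with 200 nmole of a 16-mer random double-stranded DNA library lasted 30 min at room temperature in Tris/NaCl/DTT/glycerol buffer, and was followed by washing, 0.1% formaldehyde crosslinking, proximity ligation, PCR amplification and Illumina NextSeq500 sequencing. Binding signal is the quotient of each hexamer's read frequency for a factor and its frequency for the tag-only sample.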

ELK1 = target: T2, ELK1 (Homo sapiens, UniProt P19419 1-428)
T2 sequence: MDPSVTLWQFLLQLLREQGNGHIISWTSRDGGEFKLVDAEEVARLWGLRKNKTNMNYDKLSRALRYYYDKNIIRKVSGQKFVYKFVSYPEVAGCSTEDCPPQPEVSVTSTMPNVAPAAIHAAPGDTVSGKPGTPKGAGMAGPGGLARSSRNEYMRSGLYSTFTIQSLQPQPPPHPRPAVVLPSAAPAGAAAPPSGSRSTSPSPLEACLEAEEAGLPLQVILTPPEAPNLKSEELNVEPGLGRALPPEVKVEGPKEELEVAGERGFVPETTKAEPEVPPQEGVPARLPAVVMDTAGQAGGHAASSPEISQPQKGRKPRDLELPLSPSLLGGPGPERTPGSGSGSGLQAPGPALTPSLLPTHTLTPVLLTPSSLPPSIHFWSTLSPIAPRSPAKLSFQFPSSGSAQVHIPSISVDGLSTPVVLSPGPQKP
Method in brief: as §1

GABPA = target: T3, GABPA (Homo sapiens, UniProt Q06546 1-454)
T3 sequence: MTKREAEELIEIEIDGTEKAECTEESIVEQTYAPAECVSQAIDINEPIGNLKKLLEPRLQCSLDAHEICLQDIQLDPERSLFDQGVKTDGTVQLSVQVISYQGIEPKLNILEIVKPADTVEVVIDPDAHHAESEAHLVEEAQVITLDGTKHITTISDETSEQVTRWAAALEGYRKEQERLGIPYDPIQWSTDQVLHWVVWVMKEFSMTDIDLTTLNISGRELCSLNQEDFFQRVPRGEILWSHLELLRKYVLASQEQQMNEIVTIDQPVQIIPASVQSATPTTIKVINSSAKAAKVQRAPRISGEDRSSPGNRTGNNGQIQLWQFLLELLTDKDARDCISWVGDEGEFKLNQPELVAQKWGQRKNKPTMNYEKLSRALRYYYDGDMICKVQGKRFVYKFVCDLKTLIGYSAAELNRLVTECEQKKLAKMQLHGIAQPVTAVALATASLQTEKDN
Method in brief: as §1

ERG = target: T4, ERG (Homo sapiens, UniProt P11308 1-479)
T4 sequence: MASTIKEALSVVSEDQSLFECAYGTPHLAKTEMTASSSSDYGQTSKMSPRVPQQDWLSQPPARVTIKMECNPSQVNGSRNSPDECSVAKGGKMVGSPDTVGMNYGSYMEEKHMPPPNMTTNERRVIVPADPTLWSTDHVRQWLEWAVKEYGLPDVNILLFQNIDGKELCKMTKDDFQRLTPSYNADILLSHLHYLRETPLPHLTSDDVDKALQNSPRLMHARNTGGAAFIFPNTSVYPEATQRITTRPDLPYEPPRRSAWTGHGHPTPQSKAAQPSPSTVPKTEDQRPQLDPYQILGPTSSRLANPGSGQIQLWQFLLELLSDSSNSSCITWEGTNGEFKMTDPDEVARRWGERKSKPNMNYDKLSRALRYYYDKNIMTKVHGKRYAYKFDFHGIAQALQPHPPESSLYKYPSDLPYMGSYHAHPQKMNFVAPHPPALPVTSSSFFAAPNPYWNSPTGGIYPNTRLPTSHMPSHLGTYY
Method in brief: as §1

ELF1 = ELF1 (Homo sapiens, UniProt P32519 1-619)
Method in brief: as §1

EHF = target: T5, EHF (Homo sapiens, UniProt Q9NZC4 1-300)
T5 sequence: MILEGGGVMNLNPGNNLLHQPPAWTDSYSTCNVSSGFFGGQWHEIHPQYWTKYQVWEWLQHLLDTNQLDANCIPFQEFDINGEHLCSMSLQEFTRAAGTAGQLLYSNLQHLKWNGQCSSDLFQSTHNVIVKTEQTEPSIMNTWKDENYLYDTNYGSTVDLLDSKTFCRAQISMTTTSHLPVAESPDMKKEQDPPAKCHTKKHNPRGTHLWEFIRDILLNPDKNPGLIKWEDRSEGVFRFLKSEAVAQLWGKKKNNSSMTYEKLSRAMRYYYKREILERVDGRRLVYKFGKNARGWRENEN
Method in brief: as §1

SPI1 = SPI1 (Homo sapiens, UniProt P17947 1-270)
Method in brief: as §1

SPIB = SPIB (Homo sapiens, UniProt Q01892 1-262)
Method in brief: as §1

ELK3 = target: T6, ELK3 (Homo sapiens, UniProt P41970 1-407)
T6 sequence: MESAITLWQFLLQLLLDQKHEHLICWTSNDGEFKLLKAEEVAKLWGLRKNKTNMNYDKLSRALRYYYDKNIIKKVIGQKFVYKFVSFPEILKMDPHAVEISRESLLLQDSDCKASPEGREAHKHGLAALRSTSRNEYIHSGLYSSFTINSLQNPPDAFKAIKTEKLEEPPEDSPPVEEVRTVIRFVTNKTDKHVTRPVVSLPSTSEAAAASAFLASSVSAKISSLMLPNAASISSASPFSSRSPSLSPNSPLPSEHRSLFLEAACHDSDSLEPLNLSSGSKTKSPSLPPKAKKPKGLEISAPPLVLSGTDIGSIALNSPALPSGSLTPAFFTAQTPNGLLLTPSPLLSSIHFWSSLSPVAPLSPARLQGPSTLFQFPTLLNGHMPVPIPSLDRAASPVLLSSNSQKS
Method in brief: as §1

SPIB, sequence (Q01892 whole entry): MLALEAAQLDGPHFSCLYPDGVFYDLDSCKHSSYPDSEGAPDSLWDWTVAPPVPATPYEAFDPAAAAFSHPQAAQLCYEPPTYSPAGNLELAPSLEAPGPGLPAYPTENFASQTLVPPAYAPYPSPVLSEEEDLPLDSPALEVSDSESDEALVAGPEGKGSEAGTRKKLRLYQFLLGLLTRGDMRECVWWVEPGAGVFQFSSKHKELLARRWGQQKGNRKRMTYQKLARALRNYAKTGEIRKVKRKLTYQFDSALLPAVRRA
ELF1, sequence (P32519 whole entry): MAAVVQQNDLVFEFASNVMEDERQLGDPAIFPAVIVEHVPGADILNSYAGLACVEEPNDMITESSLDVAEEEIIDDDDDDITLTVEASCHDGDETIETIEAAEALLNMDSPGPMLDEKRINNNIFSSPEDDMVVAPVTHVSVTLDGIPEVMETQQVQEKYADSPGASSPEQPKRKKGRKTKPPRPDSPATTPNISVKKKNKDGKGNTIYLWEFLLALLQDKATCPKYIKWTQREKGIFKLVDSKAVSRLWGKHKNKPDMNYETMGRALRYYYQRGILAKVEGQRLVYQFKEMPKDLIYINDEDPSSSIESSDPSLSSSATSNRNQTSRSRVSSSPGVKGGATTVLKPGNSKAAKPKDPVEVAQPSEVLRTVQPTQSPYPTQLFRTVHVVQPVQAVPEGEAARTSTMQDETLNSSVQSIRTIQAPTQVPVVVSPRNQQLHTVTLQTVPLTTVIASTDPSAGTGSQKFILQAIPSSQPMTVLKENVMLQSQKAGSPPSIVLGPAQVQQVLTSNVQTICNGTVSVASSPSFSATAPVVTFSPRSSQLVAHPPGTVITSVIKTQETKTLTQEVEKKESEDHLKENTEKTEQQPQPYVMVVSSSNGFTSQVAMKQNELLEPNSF

| Sequence | binding signal (FLI1) | binding signal (ELK1) | binding signal (GABPA) | binding signal (ERG) | binding signal (ELF1) | binding signal (EHF) | binding signal (SPI1) | binding signal (SPIB) | binding signal (ELK3) |
| --- | --- | --- | --- | --- | --- | --- | --- | --- | --- |
| GCCTTG | 1.34 fold enrichment (6-mer frequency, TF over GST control) | 1.27 fold enrichment (6-mer frequency, TF over GST control) | 1.33 fold enrichment (6-mer frequency, TF over GST control) | 1.26 fold enrichment (6-mer frequency, TF over GST control) | 1.29 fold enrichment (6-mer frequency, TF over GST control) | 1.24 fold enrichment (6-mer frequency, TF over GST control) | 1.25 fold enrichment (6-mer frequency, TF over GST control) | 1.23 fold enrichment (6-mer frequency, TF over GST control) | 1.18 fold enrichment (6-mer frequency, TF over GST control) |
| GTAAAA | 1.05 fold enrichment (6-mer frequency, TF over GST control) | 1 fold enrichment (6-mer frequency, TF over GST control) | 1.18 fold enrichment (6-mer frequency, TF over GST control) | 1.14 fold enrichment (6-mer frequency, TF over GST control) | 1.13 fold enrichment (6-mer frequency, TF over GST control) | 1.16 fold enrichment (6-mer frequency, TF over GST control) | 1.3 fold enrichment (6-mer frequency, TF over GST control) | 1.1 fold enrichment (6-mer frequency, TF over GST control) | 1.11 fold enrichment (6-mer frequency, TF over GST control) |
| CTATCT | 1.26 fold enrichment (6-mer frequency, TF over GST control) | 1.43 fold enrichment (6-mer frequency, TF over GST control) | 1.34 fold enrichment (6-mer frequency, TF over GST control) | 1.29 fold enrichment (6-mer frequency, TF over GST control) | 1.34 fold enrichment (6-mer frequency, TF over GST control) | 1.54 fold enrichment (6-mer frequency, TF over GST control) | 1.42 fold enrichment (6-mer frequency, TF over GST control) | 1.28 fold enrichment (6-mer frequency, TF over GST control) | 1.48 fold enrichment (6-mer frequency, TF over GST control) |
| TAACAC | 1.26 fold enrichment (6-mer frequency, TF over GST control) | 1.2 fold enrichment (6-mer frequency, TF over GST control) | 1.24 fold enrichment (6-mer frequency, TF over GST control) | 1.19 fold enrichment (6-mer frequency, TF over GST control) | 1.23 fold enrichment (6-mer frequency, TF over GST control) | 1.21 fold enrichment (6-mer frequency, TF over GST control) | 1.18 fold enrichment (6-mer frequency, TF over GST control) | 1.25 fold enrichment (6-mer frequency, TF over GST control) | 1.15 fold enrichment (6-mer frequency, TF over GST control) |
| TTCCCA | 1.18 fold enrichment (6-mer frequency, TF over GST control) | 1.3 fold enrichment (6-mer frequency, TF over GST control) | 1.2 fold enrichment (6-mer frequency, TF over GST control) | 1.3 fold enrichment (6-mer frequency, TF over GST control) | 1.3 fold enrichment (6-mer frequency, TF over GST control) | 1.34 fold enrichment (6-mer frequency, TF over GST control) | 1.28 fold enrichment (6-mer frequency, TF over GST control) | 1.34 fold enrichment (6-mer frequency, TF over GST control) | 1.17 fold enrichment (6-mer frequency, TF over GST control) |
| AAATTG | 1.2 fold enrichment (6-mer frequency, TF over GST control) | 1.23 fold enrichment (6-mer frequency, TF over GST control) | 1.26 fold enrichment (6-mer frequency, TF over GST control) | 1.23 fold enrichment (6-mer frequency, TF over GST control) | 1.22 fold enrichment (6-mer frequency, TF over GST control) | 1.28 fold enrichment (6-mer frequency, TF over GST control) | 1.26 fold enrichment (6-mer frequency, TF over GST control) | 1.25 fold enrichment (6-mer frequency, TF over GST control) | 1.22 fold enrichment (6-mer frequency, TF over GST control) |
| ACTTCG | 1.38 fold enrichment (6-mer frequency, TF over GST control) | 1.38 fold enrichment (6-mer frequency, TF over GST control) | 1.46 fold enrichment (6-mer frequency, TF over GST control) | 1.47 fold enrichment (6-mer frequency, TF over GST control) | 1.33 fold enrichment (6-mer frequency, TF over GST control) | 1.3 fold enrichment (6-mer frequency, TF over GST control) | 1.44 fold enrichment (6-mer frequency, TF over GST control) | 1.39 fold enrichment (6-mer frequency, TF over GST control) | 1.49 fold enrichment (6-mer frequency, TF over GST control) |
